# According to the supplement of paper PMC9135407:
# Where “and” joins values, the source holds several entries; their conditions need not be identical. Identical values can stand only once. Counter-ions that a name gives are not always drawn. About 620 (11%) of roughly 5,800 compounds showed activity.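 Rule for the calls: active = score above a cut-off or among the top three wells of a plate; in these data no inactive exceeds 0.85.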 The sample as a whole holds a higher share of actives than the screen did.
# Test system: primary human hepatic stellate cells (donor 1)
# Assay: scaled lipid accumulation score (0 = DMSO-like, 1 = nortriptyline-like); higher = stronger HSC inactivation (lipid re-accumulation), active = hit call of the paper
# Settings: 48 h
# [1] = library stock concentration: 3.33 mM
# [2] = library stock concentration: 10 mM
# [3] = library stock concentration: 1 mM
# [4] = library stock concentration: 80 uM
# [5] = library stock concentration: 400 uM
# [6] = library stock concentration: 2 mM
structure (smiles),measurement,setting,value
CCC(C)(Oc1ccc(C2(c3ccc(OC(C)(CC)C(=O)O)cc3)CCCCC2)cc1)C(=O)O (centres undefined) [Clinofibrate],scaled lipid accumulation score,[1],≤ 0 (inactive)
same,scaled lipid accumulation score,[2],≤ 0 (inactive)
CNCC[C@H](Oc1cccc2ccccc12)c1cccs1.Cl [Duloxetine hydrochloride],scaled lipid accumulation score,library stock concentration: 6 mM,1.05 (active)
CNCC[C@H](Oc1cccc2ccccc12)c1cccs1 [Duloxetine HCl],scaled lipid accumulation score,[1],0.357 (inactive)
same,scaled lipid accumulation score,[2],0.796 (inactive)
CNCCC(Oc1ccccc1OC)c1ccccc1 (centres undefined) [Nisoxetine hydrochloride],scaled lipid accumulation score,,0.246 (inactive)
same,scaled lipid accumulation score,[2],0.751 (inactive) and 0.328 (inactive)
CNCC[C@@H](Oc1ccccc1C)c1ccccc1 [Atomoxetine hydrochloride],scaled lipid accumulation score,library stock concentration: 7.2 mM,0.064 (inactive)
CNCC[C@H](Oc1cccc2ccccc12)c1cccs1 [Duloxetine],scaled lipid accumulation score,[2],1.39 (active)
CNCC[C@@H](Oc1ccccc1C)c1ccccc1 [Atomoxetine HCl],scaled lipid accumulation score,[1],0.319 (inactive)
same,scaled lipid accumulation score,[2],0.514 (inactive)
CNCC[C@@H](Oc1ccccc1C)c1ccccc1 [Tomoxetine hydrochloride],scaled lipid accumulation score,[2],0.484 (inactive)
CN(C)[C@@H](CCOc1cccc2ccccc12)c1ccccc1 [Dapoxetine HCl],scaled lipid accumulation score,[1],0.506 (inactive)
same,scaled lipid accumulation score,[2],0.625 (inactive)
CNCC[C@@H](Oc1ccccc1C)c1ccccc1 [Tomoxetine],scaled lipid accumulation score,[2],0.59 (inactive)
CNCC[C@H](Oc1cccc2ccccc12)c1cccs1,scaled lipid accumulation score,[2],0.953 (active)
Nc1n[nH]c(N)c1N=Nc1ccc(O)cc1 [Cdk9 Inhibitor II],scaled lipid accumulation score,[1],≤ 0 (inactive)
O=C(O)Cn1c(C(=O)Nc2nc(-c3ccccc3Cl)cs2)cc2ccccc21,scaled lipid accumulation score,[2],≤ -0.001 (inactive)
CC1=CC(=O)C2=C(C)CC[C@@H]3[C@H](OC(=O)[C@H]3C)[C@@H]12 [Leucomisine],scaled lipid accumulation score,,≤ 0 (inactive)
CCCCC[C@H](O)/C=C/[C@H]1C(=O)C[C@H](O)[C@@H]1CCCCCCC(=O)O [Prostaglandin D1],scaled lipid accumulation score,[3],0.018 (inactive)
CCCCC[C@H](O)/C=C/[C@H]1C(=O)C=C[C@@H]1C/C=C\CCCC(=O)O [Prostaglandin J2],scaled lipid accumulation score,[3],≤ 0 (inactive) and ≤ -0.021 (inactive)
C[C@]1(O)C[C@@H](c2nc(-c3ccc4ccc(-c5ccccc5)nc4c3)c3c(N)nccn32)C1 [OSI-906 (Linsitinib)],scaled lipid accumulation score,[1],≤ 0 (inactive)
same,scaled lipid accumulation score,[2],≤ 0 (inactive)
C[C@]1(O)C[C@@H](c2nc(-c3ccc4ccc(-c5ccccc5)nc4c3)c3c(N)nccn32)C1,scaled lipid accumulation score,[4],0.05 (inactive)
same,scaled lipid accumulation score,[5],≤ -0.009 (inactive)
same,scaled lipid accumulation score,[6],≤ -0.009 (inactive)
same,scaled lipid accumulation score,[2],≤ -0.009 (inactive)
Cl.O=S(=O)(c1cccc2c(Cl)cccc12)N1CCCNCC1,scaled lipid accumulation score,[2],0.935 (active)
NCCCCCCCCCCNS(=O)(=O)c1cccc2c(Cl)cccc12 [A-7 hydrochloride],scaled lipid accumulation score,[2],0.41 (inactive)
Cl.O=S(=O)(c1cccc2c(Cl)cccc12)N1CCCNCC1 [ML 9 hydrochloride],scaled lipid accumulation score,[2],0.941 (active)
CC1CNCCN1S(=O)(=O)c1cccc2cnccc12 (centres undefined),scaled lipid accumulation score,[2],0.081 (inactive)
CCCCCCCC/C=C\CCCCCC(=O)OC [cis-7-Hexadecenoic Acid methyl ester],scaled lipid accumulation score,[3],≤ 0 (inactive)
CNc1nc(Nc2cn(C(C)(C)C#N)nc2C)ncc1C(F)(F)F,scaled lipid accumulation score,[1],≤ -0.009 (inactive)
same,scaled lipid accumulation score,[2],0.132 (inactive)
N[C@@H]1[C@H]2CN(c3nc4c(cc3F)c(=O)c(C(=O)O)cn4-c3ccc(F)cc3F)C[C@@H]12 [Trovafloxacin mesylate],scaled lipid accumulation score,[2],0.112 (inactive)
CCCCCCCCCC(=O)NC(CN1CCOCC1)C(O)c1ccccc1 (racemic),scaled lipid accumulation score,[3],≤ -0.021 (inactive)
Cc1ccc(C(=O)Cn2c3c(sc2=N)CCCC3)cc1 [Pifithrin-.alpha.],scaled lipid accumulation score,[3],≤ 0 (inactive)
O=C(O)CCC/C=C\C[C@@H]1[C@@H](/C=C/[C@@H](O)CCc2cccc(C(F)(F)F)c2)[C@H](O)C[C@@H]1O [17-trifluoromethylphenyl trinor Prostaglandin F2.alpha.],scaled lipid accumulation score,[3],≤ 0 (inactive)
CCN(CC)C(=O)CCC/C=C\C[C@@H]1[C@@H](/C=C/[C@@H](O)CCc2ccccc2)[C@H](O)C[C@@H]1O [17-phenyl trinor Prostaglandin F2.alpha. diethyl amide],scaled lipid accumulation score,[3],≤ 0 (inactive)
"CCS(=O)(=O)N(C)[C@H]1c2cc(C#N)ccc2OC(C)(C)[C@@H]1O [(-)-[3R,4S]-Chromanol 293B]",scaled lipid accumulation score,[2],0.037 (inactive)
NC(CCC(=O)NC(CSN=O)C(=O)NCC(=O)O)C(=O)O [S-Nitroso-L-glutathione],scaled lipid accumulation score,[3],0.026 (inactive)
CNS(=O)(=O)c1ccc(NC(=O)c2ccccc2C(=O)O)cc1 [Phthalysulfathiazole],scaled lipid accumulation score,library stock concentration: 4.8 mM,≤ 0 (inactive)
O=C1c2cccc(O)c2C(=O)c2c(O)cccc21 [Danthron],scaled lipid accumulation score,library stock concentration: 8.3 mM,0.038 (inactive)
O=C1C(SCCO)=C(SCCO)C(=O)c2ccccc21 [listing 1 of 3 here],scaled lipid accumulation score,[2],1.2 (active)
O=C1C(SCCO)=C(SCCO)C(=O)c2ccccc21 [listing 2 of 3 here],scaled lipid accumulation score,[2],0.156 (inactive)
O=C1C(SCCO)=C(SCCO)C(=O)c2ccccc21 [listing 3 of 3 here],scaled lipid accumulation score,library stock concentration: 16.1 mM,1.05 (active)
N[C@@H](CO)c1ccccc1 [(R)-(-)-2-Phenylglycinol],scaled lipid accumulation score,[3],≤ 0 (inactive)
CCN(c1ccccc1)c1cc(=NC)n(C)c(C)n1,scaled lipid accumulation score,[2],≤ 0 (inactive)
CN(C)CCCCCCOc1ccc(-n2ccnc2)cc1,scaled lipid accumulation score,[3],0.054 (inactive) and 0.003 (inactive)
NC(N)=N[C@@H](CCC(=O)O)C(=O)O [.alpha.-Guanidinoglutaric Acid],scaled lipid accumulation score,[3],≤ 0 (inactive)
NC(N)=N[C@@H](CCC(=O)O)C(=O)O [alpha-Guanidinoglutaric acid],scaled lipid accumulation score,[2],≤ -0.007 (inactive)
O=C(Nc1cccc(C(F)(F)F)c1)Nc1cc(S(=O)(=O)NC2CC2)ccc1-c1ccsc1,scaled lipid accumulation score,[1],0.022 (inactive)
same,scaled lipid accumulation score,[2],0.632 (inactive)
OC(CC1c2ccccc2-c2cncn21)C1CCCCC1 (centres undefined),scaled lipid accumulation score,[1],≤ -0.009 (inactive)
same,scaled lipid accumulation score,[2],0.209 (inactive)
Cc1ccc(Nc2c(F)cccc2Cl)c(CC(=O)O)c1 [Lumiracoxib],scaled lipid accumulation score,[1],≤ 0 (inactive)
same,scaled lipid accumulation score,[2],0.025 (inactive)
Cc1ccc(Nc2c(F)cccc2Cl)c(CC(=O)O)c1,scaled lipid accumulation score,[2],≤ 0 (inactive)
CCCCC[C@H](O)/C=C/[C@@H]1c2cc(CCCCC(=O)O)n(-c3ccccc3)c2C[C@H]1O [Piriprost (potassium salt)],scaled lipid accumulation score,[3],≤ 0 (inactive)
CN1CCc2ccccc2Cc2[nH]c3ccccc3c2CC1,scaled lipid accumulation score,[2],0.244 (inactive)
O=c1c2ccccc2nc2n1CCc1c-2[nH]c2ccccc12 [Rutaecarpine] [listing 1 of 2 here],scaled lipid accumulation score,[1],≤ 0 (inactive)
same,scaled lipid accumulation score,[2],0.58 (inactive)
O=c1c2ccccc2nc2n1CCc1c-2[nH]c2ccccc12 [Rutaecarpine] [listing 2 of 2 here],scaled lipid accumulation score,[2],0.975 (active)
CCC(CC)(NC(=O)C(C)C)C(=O)N[C@@H](CCCN=C(N)N)C(=O)NC1(C(=O)NC(c2ccc(F)cc2)c2ccc(F)cc2)CCCC1,scaled lipid accumulation score,[1],≤ -0.009 (inactive)
same,scaled lipid accumulation score,[2],≤ 0 (inactive)
Cc1cnc(-c2cc(N3CCN(C(=O)CCS(C)(=O)=O)CC3)ncc2Cl)c(C)c1,scaled lipid accumulation score,[1],≤ 0 (inactive)
same,scaled lipid accumulation score,[2],≤ 0 (inactive)
CCC(C)[C@H](NC(=O)[C@H](CCCCN)NC(=O)[C@H](CCCCN)NC(=O)[C@H](C)NC(=O)[C@H](CC(C)C)NC(=O)[C@H](C)NC(=O)[C@H](C)NC(=O)[C@H](CC(C)C)NC(=O)[C@H](C)NC(=O)[C@H](CCCCN)NC(=O)[C@H](CC(C)C)NC(=O)[C@H](CC(N)=O)NC(=O)[C@@H](N)[C@@H](C)CC)C(=O)N[C@@H](CC(C)C)C(N)=O (some centres undefined) [Mastoparan],scaled lipid accumulation score,library stock concentration: 3 mM,≤ -0.012 (inactive)
COC(=O)Nc1ccc(-c2nc(N3CCOCC3)c3cnn(C4CCN(C(=O)OC)CC4)c3n2)cc1,scaled lipid accumulation score,[1],≤ 0 (inactive)
same,scaled lipid accumulation score,[2],≤ 0 (inactive)
CNC(=O)Nc1ccc(-c2nc(N3CC4CCC(C3)O4)c3cnn(C4CCC5(CC4)OCCO5)c3n2)cc1,scaled lipid accumulation score,[4],≤ 0 (inactive)
same,scaled lipid accumulation score,[5],0.006 (inactive)
same,scaled lipid accumulation score,[6],≤ 0 (inactive)
same,scaled lipid accumulation score,[1],≤ 0 (inactive)
same,scaled lipid accumulation score,[2],0.733 (inactive) and 0.772 (inactive)
c1cncc(CN2CCC(n3ncc4c(N5CCOCC5)nc(-c5ccc6[nH]ccc6c5)nc43)CC2)c1,scaled lipid accumulation score,[1],1.19 (active)
same,scaled lipid accumulation score,[2],1.19 (active)
CN(C)[C@@H]1C(O)=C(C(=O)NCNCCCC[C@H](N)C(=O)O)C(=O)[C@@]2(O)C(O)=C3C(=O)c4c(O)cccc4[C@@](C)(O)[C@H]3C[C@@H]12 [Lymecycline],scaled lipid accumulation score,,0.003 (inactive)
CC(C)(C)OC(=O)Nc1cccc2[nH]ccc12 [(1H-Indol-4-yl)-Carbamic Acid tert-butyl ester],scaled lipid accumulation score,[3],≤ 0 (inactive)
C[C@@H](N)c1ccc(C(=O)Nc2ccnc3[nH]ccc23)cc1.Cl.Cl,scaled lipid accumulation score,[2],1.13 (active)
C[C@@H](N)c1ccc(C(=O)Nc2ccnc3[nH]ccc23)cc1,scaled lipid accumulation score,[4],≤ -0.009 (inactive)
same,scaled lipid accumulation score,[5],≤ -0.009 (inactive)
same,scaled lipid accumulation score,[6],0.069 (inactive)
CCCCCCCCCCCCCC=CC(O)C(COP(=O)(O)O)NC(=O)CCCCCCC (centres undefined) [C-8 Ceramide-1-phosphate],scaled lipid accumulation score,[3],≤ 0 (inactive)
Nc1nc(F)nc2c1ncn2[C@@H]1O[C@H](COP(=O)(O)O)[C@@H](O)[C@@H]1O [Fludarabine Phosphate],scaled lipid accumulation score,[1],0.514 (inactive)
same,scaled lipid accumulation score,[2],0.748 (inactive)
CN1CCCN(C(c2ccccc2)c2ccc(Cl)cc2)CC1.Cl.Cl (centres undefined) [Homochlorcyclizine dihydrochloride],scaled lipid accumulation score,,0.879 (active)
CN1CCN(C(c2ccccc2)c2ccccc2)CC1 [Cyclizine hydrochloride],scaled lipid accumulation score,,0.648 (inactive)
CN1CCN(C(c2ccccc2)c2ccccc2)CC1 [Cyclizine 2HCl],scaled lipid accumulation score,[1],≤ 0 (inactive)
same,scaled lipid accumulation score,[2],0.742 (inactive)
CN1CCN(C(c2ccccc2)c2ccc(Cl)cc2)CC1 (centres undefined) [Chlorcyclizine hydrochloride],scaled lipid accumulation score,,0.377 (inactive)
same,scaled lipid accumulation score,library stock concentration: 5.9 mM,0.391 (inactive)
CN1CCN(C(c2ccccc2)c2ccccc2)CC1 [Cyclizine],scaled lipid accumulation score,library stock concentration: 7.5 mM,0.186 (inactive)
same,scaled lipid accumulation score,[2],0.521 (inactive)
